Values joined by “and” are separate entries in the source; they are usually repeats but may differ in a detail not shown here. Identical values can stand only once. Results filed as inconclusive are left out. Where a call stands in place of a potency, no number is given. Active and inactive are the calls of the source. Calls come from the whole dose curve; as a rule, active = well fitted cell-killing curve with a large enough effect in the repeat runs; inconclusive = weak or mixed curves, or effect the other way; inactive = no such curve, though single readings can be large or run the other way.
Experiment: qHTS assay to identify small molecule antagonists of the progesterone receptor (PR) signaling pathway - cell viability counter screen (AID 1346798); note: nearly all actives have a fitted effect of over 50% in size
Details: PR-UAS-bla HEK293T viability, CellTiter-Glo luminescence, 16 h; series mostly up to 92.4 µM
Description: National Center for Advancing Translational Sciences [NCATS]
NIH Chemical Genomics Center [NCGC]
U.S. Environmental Protection Agency [EPA]
National Institutes of Environmental Health Sciences [NIEHS]
National Toxicology Program [NTP]
U.S. Food and Drug Administration [FDA]
Progesterone receptor (PR), a nuclear hormone receptor, plays an important role in development, metabolic homeostasis and reproduction. It is activated by the steroid hormone progesterone. Endocrine disrupting chemicals (EDCs) and their interactions with steroid hormone receptors like PR causes disruption of normal endocrine function. To identify the compounds that inhibit PR signaling, a PR-UAS-bla GripTite cell line i.e. PR-UAS-bla HEK293T (Invitrogen, Carlsbad, CA, USA) containing a beta-lactamase reporter gene under the control of an UAS response element was used to screen Tox21 10K compound library. The cytotoxicity of the Tox21 compound library against the PR-bla cell line was tested in parallel by measuring the cell viability using CellTiter-Glo assay in the same wells.
Tox21 Assay Protocol Summary:
PR-UAS-bla HEK293T cells were dispensed at 3,000 cells/4 uL of assay medium containing 2% charcoal stripped FBS per well into black wall/clear-bottom 1536-well plates using a Multidrop Combi (ThermoFisher Scientific, Waltham, MA) dispenser. After the assay plates were incubated at a 37C and 5% CO2 for 4 hr, 23 nL of compounds dissolved in DMSO, positive controls or DMSO only was transferred to the assay plate by a Pintool station (Kalypsys, San Diego, CA), followed by addition of 1 uL of R5020 in assay medium using a Flying Reagent Dispenser (FRD, Aurora Discovery, San Diego, CA). The plates were incubated at 37C and 5% CO2 for 16 hr. Then 1 uL of LiveBLAzer B/G FRET substrate was added using a Flying Reagent Dispenser, the plates were incubated at room temperature for 2 hours, and fluorescence intensity was measured by an Envision plate reader (PerkinElmer, Shelton, CT). For cell viability readout that measures cytotoxicity, 4 uL/well of CellTiter-Glo reagent was added into the assay plates using a FRD. After 30 min incubation at room temperature, the luminescence intensity in the plates was measured using a ViewLux (PerkinElmer) plate reader.
In the case of `Nc1nc(=S)c2[nH]cnc2[nH]1`, the Potency is reported as “inactive”.
For `c1cc(C(c2ccc(OCC3CO3)cc2)C(c2ccc(OCC3CO3)cc2)c2ccc(OCC3CO3)cc2)ccc1OCC1CO1` (stereo not given), the Potency was “inactive”.
For `CC1=CC(=O)c2ccccc2C1=O`, the Potency was “inactive”.
With `CCCCCCCCCCCCCC[P+](CCCC)(CCCC)CCCC` the Potency was 30.5 µM (active) and 54.5 µM (active).
With `CO[Si](OC)(OC)c1ccccc1` the Potency was “inactive”.
With `COc1ccc(CCN(C)CCCC(C#N)(c2ccc(OC)c(OC)c2)C(C)C)cc1OC` (stereo not given) the Potency was “inactive”.
In the case of `CC1=C(C=O)C(C)(C)CC=C1`, the Potency is reported as “inactive”.
For `CCCCCCCCCCCCCCCCCl`, the activity change, negative = cytotoxicity was -2.11% [at 18.9 µM] (inactive).
With `Nc1cc(Cl)c(-c2cc(Cl)c(N)cc2Cl)cc1Cl` the Potency was 38.5 µM (active) and 43.3 µM (active).
In the case of `CC(COc1ccccc1)N(CCCl)Cc1ccccc1` (stereo not given), the Potency is reported as “inactive”.
With `O=C(O)c1cccc(C(=O)O)c1` the Potency was “inactive”.
In the case of `CN1C(=O)c2ccc([N+](=O)[O-])cc2C1=O`, the Potency is reported as “inactive”.
For `C=CS(=O)(=O)O`, the Potency was “inactive”.
For `O=Cc1ccc(Cl)cc1`, the Potency was “inactive”.
For `BrC1CCC(Br)C(Br)CCC(Br)C(Br)CCC1Br` (stereo not given), the Potency was 54.3 µM (active) and 51.7 µM (active).
With `CC(C)(C)NCC(O)COc1ccccc1OCC1CCCO1` (stereo not given) the Potency was “inactive”.
For `NNCCc1ccccc1`, the Potency was “inactive”.
With `Cc1cccc(O)c1C` the Potency was “inactive”.
With `NC(=Nc1ccccc1)Nc1ccccc1` the Potency was “inactive”.
In the case of `Cc1cc(Cc2cc(C)cc(C(C)(C)C)c2O)c(O)c(C(C)(C)C)c1`, the Potency is reported as 43.5 µM (active) and 48.6 µM (active).
For `CC(=O)C1=C(C)[C@@H]2C[C@@]3(C1)[C@H](C)CC[C@H]3C2(C)C`, the Potency was “inactive”.
In the case of `C=CC(=O)OCCCCCCOC(=O)C=C`, the Potency is reported as “inactive”.
With `CC(=O)Nc1ccc(C(=O)CCl)cc1` the Potency was “inactive”.
For `O=C1NCC2(CCN(CCc3ccccc3)CC2)O1`, the Potency was “inactive”.
In the case of `CCCC(=O)c1ccccc1`, the Potency is reported as “inactive”.
In the case of `CC(C)CCCCCCc1ccc(O)cc1`, the Potency is reported as 6.22 µM (active).
In the case of `CCCCC/C=C/CC1CC(=O)OC1=O` (stereo not given), the Potency is reported as “inactive”.
For `CC(C)(C)c1ccccc1`, the Potency was “inactive”.
With `CCCCCCCCCCCCc1ccccc1O` the Potency was 38.6 µM (active).
In the case of `CCCN[C@H]1CCc2nc(N)sc2C1`, the Potency is reported as “inactive”.
In the case of `O=C1CC2(CCCC2)CC(=O)N1CCCCN1CCN(c2ncccn2)CC1`, the Potency is reported as “inactive”.
With `Cc1c(O)cccc1C(=O)N[C@@H](CSc1ccccc1)[C@H](O)CN1C[C@H]2CCCC[C@H]2C[C@H]1C(=O)NC(C)(C)C` the Potency was 29.8 µM (active).
With `CC[C@@H](N)CO` the Potency was “inactive”.
With `NC(Cc1ccc(Cl)cc1)C(=O)O` (stereo not given) the activity change, negative = cytotoxicity was -9.96% [at 0.348 µM] (inactive).
With `OCC(CO)N[C@H]1C[C@](O)(CO)[C@@H](O)[C@H](O)[C@H]1O` the Potency was “inactive”.
In the case of `O=c1n(CC2CO2)c(=O)n(CC2CO2)c(=O)n1CC1CO1` (stereo not given), the Potency is reported as “inactive”.
In the case of `CC(=O)CC(C)=O`, the Potency is reported as “inactive”.
For `O=C(O)c1cc(Cl)cc(Cl)c1`, the Potency was “inactive”.
In the case of `CC(=O)CC(=O)Nc1ccc2[nH]c(=O)[nH]c2c1`, the Potency is reported as “inactive”.
With `CN(C)c1ccc(C(=C2C=CC(=[N+](C)C)C=C2)c2ccccc2)cc1` the Potency was 8.63 µM (active) and 6.68 µM (active) and 7.5 µM (active).

— PubChem BioAssay (Tox21)
Potency is the fitted concentration of half-maximal effect.
